Data on ten compounds can be found in article PMC5540273 (PLoS ONE, 2017).

Test systems include SRPK3; STK16; STK33; STK35; STK36; STK39; SYK; SgK110; TAOK1; TAOK2; TAOK3; TBK1; TEC; TESK1; TGFBR1; TGFBR2; TIE1; TLK1.
Common to all, as to settings: concentration: 1 μM, replicates: in singlicate; n = 1
Another test deals with T1, TAK1.
T1 construct: gene MAP3K7

The test system of another test is T2, TIE2.
T2 construct: gene TEK
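Further: KINOMEscan kinase panel screen.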

For `Cc1c2ccc(N(C)c3ccnc(Nc4cccc(S(N)(=O)=O)c4)n3)cc2nn1Cc1ccccc1.Cl.Cl` [GW787226], the “%Inh” value is given as 2% with SRPK3; 55% in the test on STK16; 0% with STK33; 0% in the test on STK35; 39% in the test with STK36; 0% with STK39. For the same compound, the “%Inh” value in the test with SYK is reported as 60%; with SgK110, 2%; in the test on TAK1 it was 4%; with TAOK1, 0%; in the test on TAOK2, 72%; with TAOK3 it was 0%. Further, the “%Inh” value with TBK1 was determined as 35%; with TEC, 11%; in the test with TESK1, 15%; with TGFBR1, 0%; in the test with TGFBR2 it was 63%; with TIE1 it was 92.2%. For the same compound, the “%Inh” value was found to be 77% with TIE2 and 0% with TLK1.
Take `O=c1cc(N2CCOCC2)nc2n(Cc3cccc4ccccc34)ccn12` [GSK2333389]: the “%Inh” value with SRPK3 was determined as 0%; in the test with STK16, 0%; in the test with STK33, 0%; in the test with STK35 it was 2%; in the test with STK36, 0%; in the test with STK39 it was 0%. For the same compound, the “%Inh” value in the test on SYK is reported as 2%; in the test with SgK110, 0%; in the test with TAK1, 0%; in the test with TAOK1, 0%; in the test on TAOK2, 0%; in the test on TAOK3 it was 0%. In addition, the “%Inh” value is reported as 0% in the test with TBK1; 0% in the test with TEC; 0% with TESK1; 17% with TGFBR1; 1% in the test with TGFBR2; 11% in the test with TIE1. Further, the “%Inh” value with TIE2 and with TLK1 was 0% in each case.
Turning to `NS(=O)(=O)c1cccc(-c2ccc3nccc(-c4cccc(S(N)(=O)=O)c4)c3c2)c1` [GW867253], the “%Inh” value stood at 23% in the test with SRPK3; 12% in the test with STK16; 0% in the test on STK33; 0% in the test on STK35; 0% in the test on STK36; 0% with STK39. Further, the “%Inh” value in the test on SYK amounted to 1%; with SgK110, 0%; in the test on TAK1, 6%; with TAOK1, 2%; with TAOK2 it was 31%; in the test with TAOK3 it was 6%. Moreover, the “%Inh” value with TBK1 was 15%; in the test on TEC, 0%; with TESK1, 7%; with TGFBR1 it was 0%; in the test on TGFBR2, 0%; in the test on TIE1, 5%. Also, the “%Inh” value is 0% with TIE2 and 3% with TLK1.
Turning to `CCc1ccnc(/C=C/c2n[nH]c3cc(Sc4ccccc4C(=O)NC)ccc23)c1`, the “%Inh” value with SRPK3 was 14%; with STK16 it was 0%; with STK33 it was 4%; in the test with STK35, 0%; in the test with STK36, 12%; in the test on STK39, 0%. Moreover, the “%Inh” value with SYK was determined as 0%; with SgK110, 47%; with TAK1, 1%; in the test with TAOK1, 0%; in the test on TAOK2, 100%; in the test with TAOK3, 0%. Further, the “%Inh” value worked out at 0% in the test on TBK1; 3% with TEC; 8% in the test on TESK1; 0% in the test on TGFBR1; 0% in the test on TGFBR2; 48% in the test on TIE1. Besides, the “%Inh” value in the test on TIE2 is 8%; with TLK1, 0%.
`NCC(NC(=O)c1cc(-c2cn[nH]c2)c(-c2ccnc3[nH]ccc23)s1)c1ccccc1.O=C(O)C(F)(F)F.O=C(O)C(F)(F)F` (centres unmarked) [GSK1325775]: the “%Inh” value came out at 37% in the test with SRPK3; 46% in the test on STK16; 79% with STK33; 0% in the test with STK35; 0% in the test on STK36; 9% in the test on STK39. Besides, the “%Inh” value was determined as 0% in the test on SYK; 66% with SgK110; 78% in the test on TAK1; 91.9% in the test with TAOK1; 40% in the test on TAOK2; 40% in the test on TAOK3. The “%Inh” value in the test with TBK1 turned out to be 20%; with TEC, 1%; in the test with TESK1, 18%; in the test with TGFBR1, 4%; in the test with TGFBR2, 0%; with TIE1, 6%. Besides, the results for the “%Inh” value in the test with TIE2 and in the test with TLK1 were 0% and 5%, respectively.
Turning to `O=C(Nc1n[nH]c2cc(-c3cccc(F)c3)ccc12)C1CC1` [SB-735464], the “%Inh” value with SRPK3 is on record as 37%; in the test with STK16, 5%; with STK33, 0%; in the test on STK35, 12%; in the test on STK36 it was 16%; in the test on STK39 it was 0%. The “%Inh” value with SYK is given as 4%; in the test on SgK110, 0%; in the test on TAK1, 6%; in the test with TAOK1, 40%; in the test on TAOK2, 32%; in the test with TAOK3, 8%. Moreover, the “%Inh” value with TBK1 is reported as 10%; in the test with TEC, 0%; with TESK1, 17%; in the test with TGFBR1 it was 5%; with TGFBR2 it was 0%; in the test on TIE1 it was 0%. In addition, the “%Inh” value in the test with TIE2 and in the test with TLK1 was 16% throughout.
For `Cc1ccc(NC(=O)c2ccnc(N3CCN(C)CC3)c2)cc1-c1ccc(C(=O)NCC2CC2)cc1` [GW775604], the “%Inh” value in the test with SRPK3 worked out at 5%; with STK16, 0%; in the test on STK33, 0%; in the test with STK35, 1%; in the test on STK36, 0%; in the test with STK39, 0%. For the same compound, the “%Inh” value came to 26% in the test with SYK; 3% in the test with SgK110; 0% with TAK1; 0% in the test with TAOK1; 13% in the test with TAOK2; 0% in the test on TAOK3. In addition, the “%Inh” value in the test on TBK1 amounted to 13%; with TEC, 0%; in the test with TESK1, 0%; with TGFBR1, 25%; in the test with TGFBR2 it was 0%; in the test with TIE1, 2%. For the same compound, the “%Inh” value with TIE2 and with TLK1 was 0% throughout.
Turning to `Cc1ccc(C(=O)NCC(N)=O)cc1-n1c(C)cc(OCc2ccc(F)cc2F)c(Br)c1=O`, the “%Inh” value turned out to be 21% in the test with SRPK3; 10% with STK16; 10% in the test with STK33; 10% with STK35; 15% in the test on STK36; 0% in the test with STK39. Besides, the “%Inh” value came out at 20% in the test on SYK; 0% in the test with SgK110; 0% in the test on TAK1; 0% in the test on TAOK1; 7% in the test on TAOK2; 0% in the test with TAOK3. Further, the “%Inh” value amounted to 36% in the test with TBK1; 13% in the test with TEC; 31% in the test with TESK1; 36% in the test with TGFBR1; 26% in the test on TGFBR2; 0% with TIE1. For the same compound, the “%Inh” value in the test with TIE2 and with TLK1 was 0% in each case.
For `CN1c2ccc(CNc3ccc(F)cc3)cc2-c2c(cnn2C)S1(=O)=O`, the “%Inh” value in the test with SRPK3, in the test on STK16, in the test on STK33, in the test on STK35, in the test with STK36 and in the test with STK39 was 0% in each case. The “%Inh” value stood at 27% in the test on SYK; 0% with SgK110; 0% with TAK1; 0% with TAOK1; 23% in the test on TAOK2; 0% in the test on TAOK3. Also, the “%Inh” value in the test with TBK1, in the test with TEC, in the test on TESK1, in the test with TGFBR1, in the test with TGFBR2 and in the test with TIE1 was 0% in each case. In addition, the “%Inh” value is listed as 0% with TIE2 and 16% in the test on TLK1.
With `O=c1cc(N2CCOCC2)nc2n(Cc3cccc(F)c3)ccn12` [GSK2297430], the “%Inh” value with SRPK3 is listed as 7%; in the test with STK16 it was 14%; in the test with STK33 it was 0%; with STK35, 18%; in the test on STK36, 0%; in the test on STK39 it was 0%. Further, the “%Inh” value is 11% in the test on SYK; 0% in the test on SgK110; 0% in the test on TAK1; 0% in the test on TAOK1; 0% in the test on TAOK2; 0% in the test on TAOK3. For the same compound, the “%Inh” value with TBK1 was 0%; with TEC it was 0%; in the test on TESK1 it was 19%; in the test on TGFBR1, 0%; with TGFBR2, 13%; in the test with TIE1, 7%. Besides, the figures for the “%Inh” value in the test on TIE2 and in the test on TLK1 were 0% and 6%, respectively.
